Shown is part of a subset that was picked to be rich in hits.
Pf Dd2 growth: blocks in vitro growth of P. falciparum Dd2; Potency, µM (titrated, usually from 28.9 µM), for the others: at the top dose activity, negative = inhibition, actives largely listed as inhibitors; 4.3% of 120,000 active; P. falciparum Dd2 growth, SYBR Green, 72 h; AID 1347417; active = well fitted inhibition curve with a large enough effect;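 note: plate controls were DMSO vehicle for no effect and reference drug for full effect; nearly all actives have a fitted effect of over 65% in size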
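Infected erythrocytes (Dd2, 0.3% parasitemia, 2.5% hematocrit final) are added to compound in RPMI-1640/Albumax II medium, grown 72 h at 37C in low oxygen, then lysed with saponin/Triton-X containing SYBR Green and read by fluorescence.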
* marks the source's active call; other numbers are inactive results; i = inactive; [ ] = another dose, or the depositor's remark. Potency is the fitted concentration of half-maximal effect.

SMILES	Pf Dd2 growth
Cc1noc(C)c1-c1cc2cc(C(C)C)oc2c(NC(C)C)n1	-9.7%[44.1 µM]
CC(=O)N1CCN(Cc2nc3c(n2Cc2ccccc2)C(=O)N(Cc2ccccc2C#N)CCN3)CC1	i
O=C1[C@@H]2C[C@@H](CN2C(=O)C2CCOCC2)Oc2ccccc2N1Cc1ccccn1	-18.0%[44.1 µM]
CC1(C(=O)NC2CCC2)CN(Cc2ccccc2)Cc2ccc(N3CCOCC3)nc21 (stereo not drawn)	i
O=C(CCc1c[nH]c2ccccc12)N1CCC(Oc2ncccc2C(=O)N2CCOCC2)C1 (stereo not drawn)	i
O=C(CC(c1ccc(Cl)cc1)c1c[nH]c2ccc([N+](=O)[O-])cc12)N1CCOCC1 (stereo not drawn)	-10.6%
COc1ccc2[nH]cc(CCNC(=O)c3cnn(-c4ccc(C)cc4)c3C3CCN(C(=O)OC(C)(C)C)CC3)c2c1	3.16µM*
CS(=O)(=O)N1CCCN(Cc2ccccn2)CCNC(=O)CC1c1ccccc1 (stereo not drawn)	-5.1%
COCCCNC(=O)c1ccc2c(c1)N(Cc1ccccc1F)C(=O)c1ccccc1S2=O (stereo not drawn)	i
COCC(=O)N1CCC(Oc2ccc(C(=O)N(C)C)cn2)CC1	i
COc1ccc2nc(C)cc(Nc3ccc(Cl)c(Cl)c3)c2c1	1µM*
Cn1c(=O)n([C@H]2CCCN(C(=O)c3cnccn3)C2)c2ncccc21	1.4%
O=C(Nc1ccc([C@@H](O)[C@H]2COCC(=O)N2CCCc2ccccc2)cc1)c1cnccn1	12.6µM*
CCOC(=O)c1nc(Nc2cccc(C)c2)c2ccccc2n1	4.4%
COc1ccc(NC(=O)c2ccc3c(c2)sc2nc(-c4ccc(OC)cc4)cn23)cc1	i
CCc1ccccc1N(C)C(=O)Cc1c(C(=O)O)c(C)cn1C	-11.4%
O=C(CN1C(=O)NC(c2ccc(Cl)cc2)C2=C1COC2=O)Nc1ccc(Cl)cc1F (stereo not drawn)	-19.3%
Clc1cccnc1-c1cc(NCc2ccccn2)nc2[nH]ccc12	8.91µM*
O=C(c1ccc(Cl)cc1)N1CCC2(CN[S+](=O)([O-])c3cccnc3O2)C1 (stereo not drawn)	16.8%
CNc1nccc(N2CCC(CC(=O)NCc3cc(OC)cc(OC)c3)CC2)n1	-19.2%
Cc1cccc(CC(=O)N2CCCC(c3nnnn3C)C2)c1 (stereo not drawn)	26.3%
COc1ccc(CN2C(=O)[C@@H]3C[C@@H](CN3C(=O)c3cnccn3)Oc3ccccc32)cc1	-25.6%[44.1 µM]
CCN(C(=O)Cn1c(=O)n(-c2ccccc2)c(=O)c2ccc(C(=O)NCc3ccc4c(c3)OCO4)cc21)c1cccc(C)c1	7.08µM*
COc1ccc(Cl)cc1NC(=O)C1CCN(c2nnc(C)c3c(C)n(-c4ccccc4)nc23)CC1	i
CCOc1cccc2c1Oc1nc(-c3ccccc3)nc(SCC(=O)Nc3ccc(F)cc3)c1C2	7.94µM*
SMILES	Pf Dd2 growth
C=CCNC(=O)c1cnn2c1CN([S+](C)(=O)[O-])CC2	i
CC(=O)N1CCc2c(sc3c2c(=O)n(-c2cccc(Cl)c2)c(=O)n3Cc2ccc(F)cc2Cl)C1	11.2µM*
CC(C)(C)OC(=O)N1CCC(c2c(C(=O)N3CCOCC3)cnn2-c2cccc(F)c2)CC1	12.0%
COc1cccc(CNC(=O)CCC2CCN(C(=O)c3ccccc3F)CC2)c1OC	-19.4%
CCOc1ccc(CCNC(=O)c2cc3c(=O)n(CC)c4ccccc4c3s2)cc1OCC	11.4%
Cc1nc(-c2c3n(c(=O)n(CC(=O)NCCCc4ccccc4)c2=O)CCCC3)no1	7.4%
O=C(NCc1ccco1)C1CCc2nc(N3CCN(C(=O)C4CCC4)CC3)sc2C1 (stereo not drawn)	i
COC(=O)c1ccc2nc(C[C@@H]3C[C@@H](C(C)C)[C@H](CNS(=O)(=O)c4ccccc4)C=C3C)[nH]c2c1	10µM*
COc1ccccc1N1CCN(C(=O)c2cc3c(s2)-c2ccccc2OC3)CC1	28.5%
Cc1noc(-c2cn(C3CCN(C(=O)c4cccc(C#N)c4)CC3)nn2)n1	i
O=c1c2oc3ccccc3c2n(Cc2ccccc2)c(=O)n1Cc1ccc2c(c1)OCO2	-4.5%
COc1ccc(CNC(=O)CC2CCCCN(C)C2=O)c(OC)c1 (stereo not drawn)	3.3%
COCCNC(=O)[C@H]1C[C@H](Oc2ccccc2)CN1C(=O)c1ccco1	7.9%
CCCc1cnc(C)nc1N1CCC(c2nnc(CN(C)C)n2CC)CC1	-17.9%
COC(=O)c1cncc(N2CCCC3(CCC(=O)N(Cc4ccccc4)C3)C2)n1 (stereo not drawn)	5.6%
COCCNC(=O)[C@H]1C[C@H](Oc2cccnc2)CN1C(=O)Cc1ccccc1	11.0%
CCOC(=O)c1c(C)oc2ncnc(NCCc3ccccc3)c12	-6.1%
C[C@@]1(O)CCN(C(=O)c2ccc(-c3ccco3)cc2)C[C@@H]1O	-9.2%
O=C(NC1CCCCC1)[C@@H]1Cc2nc[nH]c2CN1Cc1ccc(Cl)cc1	12.6µM*
COCC(=O)NC[C@@H]1C=C(C)[C@H](Cc2nc3ccc(C(=O)OC)cc3[nH]2)C[C@H]1C(C)C	11.2µM*
Cc1cn2nnc(C(=O)NC3CCCCCC3)c2c(=O)[nH]1	-13.6%
COc1ccc(C(=O)N2C(C(=O)NC(C)C)COC23CCN(C(=O)c2ccc(F)cc2)CC3)cc1 (stereo not drawn)	-5.6%
CCn1ncc(NC(=O)Cn2ncc3cc(-c4ccc(C)cc4F)ccc32)n1	-21.8%
